Data from PubChem BioAssay (NCATS).
Inconclusive results are not listed. Where a call stands in place of a potency, no number is given. Values without a mark were called inactive. Calls of active or inactive are those of the source. Calls follow the shape of the dose curve; as a rule, active = well fitted cell-killing curve with a large enough effect; inconclusive = small, poorly fitted or top-dose-only effect, or effect the other way; inactive = flat fitted curve, though single readings scatter.

What was measured:
Assay in all cases: Primary qHTS to identify gynecologic anti-cancer compounds using libraries of approved drugs and bioactive compounds (AID 1345084); also: nearly all actives have a fitted effect of over 55% in size
[1] = tested on: C33A; conditions: Gynecologic cancer cell panel viability, ATPlite luminescence, 48 h; series mostly up to 57.5 µM
In short: (§1)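 Cell viability after 48 h drug treatment, ATPlite luminescence readout; five doses.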

[2] = tested on: CAOV3; conditions: Gynecologic cancer cell panel viability, ATPlite luminescence, 48 h; series mostly up to 57.5 µM
In short: as §1

[3] = tested on: CASKI; conditions: Gynecologic cancer cell panel viability, ATPlite luminescence, 48 h; series mostly up to 57.5 µM
In short: as §1

[4] = tested on: Es-2; conditions: Gynecologic cancer cell panel viability, ATPlite luminescence, 48 h; series mostly up to 57.5 µM
In short: as §1

[5] = tested on: HeLa; conditions: Gynecologic cancer cell panel viability, ATPlite luminescence, 48 h; series mostly up to 57.5 µM
In short: as §1

[6] = tested on: Hek293T; conditions: Gynecologic cancer cell panel viability, ATPlite luminescence, 48 h, control line for the selectivity index; series mostly up to 57.5 µM
In short: as §1

[7] = tested on: JEG-3; conditions: Gynecologic cancer cell panel viability, ATPlite luminescence, 48 h; series mostly up to 57.5 µM
In short: as §1

[8] = tested on: OV90; conditions: Gynecologic cancer cell panel viability, ATPlite luminescence, 48 h; series mostly up to 57.5 µM
In short: as §1

[9] = tested on: PA-1; conditions: Gynecologic cancer cell panel viability, ATPlite luminescence, 48 h; series mostly up to 57.5 µM
In short: as §1

[10] = tested on: SKOV3; conditions: Gynecologic cancer cell panel viability, ATPlite luminescence, 48 h; series mostly up to 57.5 µM
In short: as §1

[11] = tested on: Tov-21-G; conditions: Gynecologic cancer cell panel viability, ATPlite luminescence, 48 h; series mostly up to 57.5 µM
In short: as §1

[12] = tested on: Tov112D; conditions: Gynecologic cancer cell panel viability, ATPlite luminescence, 48 h; series mostly up to 57.5 µM
In short: as §1
Potency is read from the fitted curve at half-maximal effect.

Compound	Potency [1]	Potency [2]	Potency [3]	Potency [4]	Potency [5]	Potency [6]	Potency [7]	Potency [8]	Potency [9]	Potency [10]	Potency [11]	Potency [12]
Cc1cc(Nc2nc(NC(C)c3ncc(F)cn3)ncc2Cl)n[nH]1 (configuration not stated)	inactive	inactive	inactive	inactive	inactive	inactive	inactive	inactive	inactive	inactive	inactive	inactive
CC1=C(C(=O)O)/C(=C/CO[C@@H]2O[C@H](COC(=O)/C=C/c3ccc(O)cc3)[C@@H](O)[C@H](O)[C@H]2O)C(O)C1 (some centres not stated)	inactive	inactive	inactive	inactive	inactive	inactive	inactive	inactive	inactive	inactive	inactive	inactive
Cc1cc(C)cc(C(=O)NOCCCCCC(=O)NO)c1	3.98 µM (active)	8.91 µM (active)	7.08 µM (active)	3.16 µM (active)	3.16 µM (active)	3.55 µM (active)	3.16 µM (active)	3.98 µM (active)	0.891 µM (active)	3.16 µM (active)	8.91 µM (active)	3.55 µM (active)
CC(C)(O)/C=C/C1=CC(=O)[C@@](C)(O)C[C@H]1O	inactive	inactive	inactive	inactive	inactive	inactive	inactive	inactive	inactive	inactive	inactive	inactive
CC/C=C\CC1C(=O)C=CC1(CCCCCCCC(=O)O)OC(C)=O (configuration not stated)	inactive	inactive	inactive	inactive	inactive	inactive	inactive	inactive	inactive	inactive	inactive	inactive
CC12CCC3c4ccc(OC5OC(C(=O)O)C(O)C(O)C5O)cc4CCC3C1CCC2O (configuration not stated)	inactive	inactive	inactive	inactive	inactive	inactive	inactive	inactive	inactive	inactive	inactive	inactive
CC(=O)O[C@@H]1c2c(C)coc2C(=O)[C@@]23O[C@@H]2CC[C@H](C)[C@@]13C	inactive	inactive	inactive	inactive	inactive	inactive	inactive	inactive	inactive	inactive	inactive	inactive
C=CC/C=C\C/C=C\CCCCCCCc1cccc(O)c1C(=O)O	inactive	inactive	inactive	inactive	inactive	inactive	inactive	inactive	inactive	inactive	inactive	inactive
C=C1CC23CC1CCC2C12OC(=O)C(C)(CCC1O)C2C3C(=O)O (configuration not stated)	inactive	inactive	inactive	inactive	inactive	inactive	inactive	inactive	inactive	inactive	inactive	inactive
C=C[C@H]1C(O[C@@H]2O[C@H](CO)[C@@H](O)[C@H](O)[C@H]2O)OC=C2C(=O)N3CCc4c([nH]c5ccccc45)[C@H]3C[C@H]21 (some centres not stated)	inactive	inactive	inactive	inactive	inactive	inactive	inactive	inactive	inactive	inactive	inactive	inactive
C=C1CCC2C(C)(COC(C)=O)CCCC2(C)C1CCC(C)CC(=O)O (configuration not stated)	inactive	inactive	inactive	inactive	inactive	inactive	inactive	inactive	inactive	inactive	inactive	inactive
CC(=O)OC[C@@]12C(=O)C[C@@H](C)[C@]3(C[C@@H](c4ccoc4)O[C@H]3OC(C)=O)[C@H]1CCC[C@]21CO1	inactive	inactive	inactive	inactive	inactive	inactive	inactive	inactive	inactive	inactive	inactive	inactive
CC(=O)OC1C(c2ccccc2)CCC(c2ccccc2)C1OC(C)=O (configuration not stated)	inactive	inactive	inactive	inactive	inactive	inactive	inactive	inactive	inactive	inactive	inactive	inactive
COc1cc2c(cc1OC)CC(=O)N(CCCNC[C@H]1Cc3cc(OC)c(OC)cc31)CC2	inactive	inactive	inactive	inactive	inactive	inactive	inactive	inactive	inactive	inactive	inactive	inactive
CC(=O)C12OC(C)(C)OC1CC1C3CCC4=CC(=O)C=CC4(C)C3(F)C(O)CC12C (configuration not stated)	inactive	inactive	inactive	inactive	inactive	inactive	inactive	inactive	inactive	inactive	inactive	inactive
C[C@@H]1CN(Cc2ncccn2)C[C@H]1c1nc2c(cnn2C2CCOCC2)c(=O)[nH]1	inactive	inactive	inactive	inactive	inactive	inactive	inactive	inactive	inactive	inactive	inactive	inactive
